Source: PubChem
An excerpt weighted towards active compounds, which were near 5.5% of everything screened.
VP16 counter = counter-screen for ROR gamma inhibitors: Gal4-VP16 reporter | Drosophila S2 Gal4-VP16 UAS-luciferase, luminescence, 20 h | Potency, µM (top dose mostly 53.6 µM), usual class: inhibitors | hit rate 3.5% among 310,000;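 further: Gal4-VP16 expression switched on by copper sulfate through the metallothionein promoter; nearly all actives have a fitted effect of over 50% in size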
CBFb RUNX1 block = CBF-beta/RUNX1 interaction disruption; Potency, µM (top dose mostly 59.8 µM), most hits filed as inhibitors; 230,000 tested, under 10 active; AlphaScreen CBFb-His/RUNX1-biotin binding, biochemical; Q01196+Q13951; AID 1477
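Bead-based AlphaScreen assay; binding partners His-tagged CBF-beta and biotinylated RUNX1 at 30 nM each. Compound exposure 15 min after a 20-min protein preincubation; bead step 90 min; all steps at room temperature.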
CtBP-E1A inh = blocks the CtBP interaction with E1A. AlphaScreen GST-E1A/His-CtBP binding, 1536-well; active compounds read low. activity change, % (no concentration beside the values). hit rate 0.49% among 340,000; in the data active means activity change below about -65%; inconclusive means mostly about -30% to -63%
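Steps: dispense buffer (Tris pH 8.0, NaCl 300 mM, TCEP 1 mM, BSA, Tween 20); add 5X protein mix (GST-E1A, His-CtBP, 125 nM each); pin 23 nL compound; 2 h at 37 °C, dark; add 5X beads (50 ug/mL); 1 h; read.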
Six1-Eya2 inh = Six1/Eya2 interaction inhibition | activity change, % (test concentration not listed) | hit rate 0.56% among 360,000 | AlphaScreen GST-Six1/His-Eya2 binding, biochemical; active compounds read low | AID 651725 | Q15475+O00167; in the data active means activity change below about -65%; inconclusive means mostly about -30% to -63%
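AlphaScreen with GST-Six1 and His-Eya2 (5X mix: 250 nM and 500 nM), glutathione donor and nickel acceptor beads; buffer 50 mM Tris pH 8.0, 300 mM NaCl, 1 mM TCEP; 1 h at 37 C in the dark.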
RORgamma inh = blocks mouse ROR gamma transcriptional activity; Potency, µM (series often up to 53.6 µM), most hits filed as inhibitors; hit rate 5.4% among 310,000; Drosophila S2 Gal4-RORgamma UAS-luciferase reporter, 20 h; P51450; further: nearly all actives have a fitted effect of over 60% in size
Target sequence (P51450 whole entry, looked up, the tested form may be a part): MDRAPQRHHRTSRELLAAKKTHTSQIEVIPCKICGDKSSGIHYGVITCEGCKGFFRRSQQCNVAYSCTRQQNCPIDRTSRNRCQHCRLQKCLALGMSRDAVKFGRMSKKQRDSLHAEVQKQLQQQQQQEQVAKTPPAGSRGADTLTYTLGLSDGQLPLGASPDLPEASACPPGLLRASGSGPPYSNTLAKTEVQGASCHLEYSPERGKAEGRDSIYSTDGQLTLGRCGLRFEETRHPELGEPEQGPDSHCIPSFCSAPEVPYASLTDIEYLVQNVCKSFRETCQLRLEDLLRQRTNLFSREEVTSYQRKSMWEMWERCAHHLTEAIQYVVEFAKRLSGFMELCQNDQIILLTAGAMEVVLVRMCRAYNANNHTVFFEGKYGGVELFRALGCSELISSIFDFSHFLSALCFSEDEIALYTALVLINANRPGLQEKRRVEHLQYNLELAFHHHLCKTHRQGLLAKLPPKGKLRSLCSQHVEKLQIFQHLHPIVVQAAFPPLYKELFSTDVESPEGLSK
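A Gal4/UAS one-hybrid system in insect cells: metallothionein-promoter Gal4–ROR gamma fusion plus Photinus luciferase reporter. Copper sulfate 700 uM final, 20 hr ambient incubation, luminescent detection after 10 min with reagent.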
MBNL1-CUG inh = MBNL1-poly(CUG) RNA binding inhibition. TR-FRET MBNL1-His/biotin-(CUG)12 binding, 665/545 ratio. AID 2675. hit rate 0.036% among 280,000. Potency, µM (doses to about 57.5 µM), most hits filed as inhibitors; active means well fitted inhibition curve with a large enough effect in the signal ratio, with a control signal flat, not every such curve was filed as active; inconclusive means small, poorly fitted or top-dose-only effect, or effect the other way, or a change in a side signal; inactive means no such curve, though single readings can be large or run the other way; the % refers to the signal ratio
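Compounds (final 92 nM to 58 uM) are added to His-tagged MBNL1 and biotin-(CUG)12, then terbium anti-His antibody and streptavidin-XL665 (5 nM final). After 60 min at room temperature, the 665/545 nm ratio is read.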
A number is an active result; i = inactive; ? = inconclusive; nt = no result given; ! = repeats disagree; [ ] = another dose, or the depositor's remark. Unless noted, the call rests on the fitted dose curve; in most records, active means well fitted curve in the direction sought with a large enough effect; inconclusive means small, poorly fitted or top-dose-only effect, or another doubt; inactive means no such curve, though single readings can be large; an effect the other way counts as inactive or inconclusive.

SMILES | VP16 counter | CBFb RUNX1 block | CtBP-E1A inh | Six1-Eya2 inh | RORgamma inh | MBNL1-CUG inh
O=c1c2c3c(sc2[nH]c(=S)n1Cc1ccco1)CCC3 | ? | ? | i | i | ? | i
Cc1nc(NC(=S)NC(=O)c2cncc(Br)c2)ccc1Br | i | i | i | i | i | i
O=C(NC(=S)N1CCN(c2ccc(Cl)cc2[N+](=O)[O-])CC1)c1ccco1 | 0.251µM | i | i | i | 0.282µM | ?
CCOC(=O)c1ccc(NCc2cccnc2)cc1 | i | nt | nt | i | i | i
COc1cccc(CC(NC(C)=O)C(=O)NC2CCN(C(=O)C3CCCCC3)CC2)c1OC (configuration not stated) | i | nt | i | i | i | i
COc1cc(/C=N/NC(=S)Nc2cccc(S(=O)(=O)N(C)C)c2)cc(OC)c1O | 2.8µM | i | i | i | 3.2µM | ?
O=C1C2CCCN2C(=S)N1C1CCCCC1 (configuration not stated) | i | nt | nt | i | i | i
Cc1c(Cl)cccc1NC(=S)NC1CCN(Cc2ccccc2)CC1 | i | i | i | i | 10µM | i
CCOC(=O)C1=C(C)NC(=S)NC1c1cccc(O)c1 (configuration not stated) | i | ? | nt | nt | i | nt
Cc1cc(C)nc(N/N=C/c2cc(Br)ccc2O)n1 | 18µM | ? | -81 | ? | 3.2µM | i
CCN1C(=O)[C@@H]2Cc3c([nH]c4ccccc34)C(c3cc(OC)c(OC)c(OC)c3)N2C1=S (some centres not stated) | i | nt | nt | i | i | i
C=CCn1c(C(CCCC)CC(O)COCC(C)C)n[nH]c1=S (configuration not stated) | ? | i | i | i | 10µM | i
Cc1ccc(C(=O)NN2C(=O)/C(=C/c3cn(C)c4ccccc34)SC2=S)cc1 | i | i | i | i | i | i
Cc1ccc(OCCN2CCN(c3ncnc4sc(C)c(C)c34)CC2)cc1 | 3.55µM | i | i | i | 8.91µM | i
COc1ccccc1-c1nnc(SCC(=O)Nc2cccnc2Cl)n1C | nt | nt | nt | i | nt | nt
CCCOc1ccc(/C=N/Nc2cc(N3CCOCC3)ncn2)c(O)c1 | 18µM | nt | nt | i | ? | i
Cc1ccc(S(=O)(=O)Nc2ncnc3sc(C)c(C)c23)cc1 | nt | nt | i | i | nt | nt
Cc1ccc(-c2cc(C(=O)N3CCCC3)no2)cc1 | 7.1µM | i | i | i | 11µM | i
Clc1ccc(CNc2ncnc3[nH]ncc23)c(Cl)c1 | nt | nt | i | i | nt | nt
Cc1ccc(/C=N/NC(=O)c2nnn(-c3nonc3N)c2CSc2ccccc2)s1 | 5.01µM | nt | i | i | 3.98µM | i
COC(=O)c1cc2c(n1S(=O)(=O)c1ccc(C)cc1)C(=O)C(=O)c1[nH]cc(C(=O)OCc3ccccc3)c1-2 | nt | nt | i | i | nt | nt
O=S(=O)(NC1CCCCCCC1)c1ccccc1 | i | nt | i | i | i | i
CSCCC(NC(=O)CCNC(=O)c1ccccc1Cl)c1nc2ccccc2[nH]1 (configuration not stated) | nt | nt | i | i | nt | nt
CCCCC(=O)NC(=S)NNC(=O)CCc1ccccc1 | i | i | i | i | 11µM | i
Cc1c(C(C)C)c(=O)n(-c2ccc(S(=O)(=O)NC3CCCCC3)cc2)n1C | 11µM | i | i | i | ? | i
SMILES | VP16 counter | CBFb RUNX1 block | CtBP-E1A inh | Six1-Eya2 inh | RORgamma inh | MBNL1-CUG inh
Cn1cccc1C(=O)N1CCC2(CCCN(Cc3ccccc3)C2)CC1 | i | nt | nt | nt | i | nt
COC(=O)C1=C(C)NC(=O)NC1c1ccc2c(c1)OCO2 (configuration not stated) | i | nt | nt | i | i | i
COc1cc([N+](=O)[O-])ccc1N/C=C/C(=O)c1cccs1 | 8.9µM | i | i | i | 8.9µM | i
O=C(/C=C/c1ccco1)NC(=S)Nc1ccccc1N1CCOCC1 | 8.9µM | i | i | i | 2.8µM | i
CCC(C(=O)NC1CCCC1)n1c(SCc2cccc(C)c2)nc2ccncc21 (configuration not stated) | i | i[2.36 µM] | i | i | 10µM | i
Fc1cccc(/C=N/Nc2ccccn2)c1 | ? | i | i | i | 11µM | i
CCSc1nnc(NC(=O)CSc2nnc(CNC(=O)c3cc(OC)c(OC)c(OC)c3)o2)s1 | ? | i | i | ? | 16µM | ?
CCCC[C@@H](CNC)NC[C@H](NCCCCC1CCCCC1)C(C)C | ? | nt | i | i | 16µM | i
CC(=O)NC(Cc1ccccc1F)C(=O)NC1CCN(C(=O)NCc2ccccc2)CC1 (configuration not stated) | i | nt | i | i | i | i
CCNC(=S)NNC(=O)C1CCCCC1 | ? | i | i | i | 13µM | i
CN1CCN(CCCNC(=O)CCCOc2cc(=O)n(C)c3ccccc23)CC1 | i | i | i | i | i | i
COc1ccc(C(=O)Nc2ccc(C(=O)NCCc3ccc(OC)c(OC)c3)cc2)cc1 | i | i | nt | i | i | i
Cc1cccc(CNc2ncnc3ccc(-c4c(C)noc4C)cc23)c1 | i | nt | nt | nt | 2µM | nt
CC(SC1=NCCS1)C(=O)Nc1nnc(-c2ccc(Cl)cc2)s1 (configuration not stated) | 8.9µM | i | i | i | 5µM | i
CCOC(=O)c1oc2cc(C)cc(C)c2c1C | i | i | i | i | ? | i
O=C(CNC(=O)c1ccccc1F)N/N=C/c1cc(Br)ccc1OC(=O)/C=C/c1ccco1 | 3.2µM | ? | -92 | -90 | 2.5µM | nt
Cc1ccc2nsnc2c1S(=O)(=O)Nc1cccc2nsnc12 | i | i | i | i | ? | i
CCC(C(=O)NC1CCCCC1)n1c(SCc2ccc(F)cc2)nc2ccncc21 (configuration not stated) | i | i[2.36 µM] | i | i | ? | i
CC(C)n1c(/C=C/c2ccccc2)nc2ccccc21 | 16µM | ? | i | i | 13µM | i
C[C@H](CO)N1C[C@H](C)[C@H](CN(C)C(=O)Nc2ccc(F)cc2)OCc2cnnn2CCCC1=O | nt | nt | i | i | nt | nt
Cc1cc(C(=O)NNC(=S)NCc2ccco2)n(C)n1 | i | i | i | i | i | i
CCc1ccc(/C(C)=N/NC(=O)c2ccccn2)cc1 | i | i | i | i | ? | i
CC1=C(C(=O)NC2CCCc3c2cnn3-c2cccc(C)c2C)OCCO1 (configuration not stated) | 11µM | nt | i | i | ? | i
CCCN(C)C[C@@H]1OCc2cnnn2CCCC(=O)N([C@H](C)CO)C[C@H]1C | nt | nt | i | i | nt | nt
COCCNC(=O)CS(=O)Cc1nc(-c2ccc(Cl)cc2)oc1C (configuration not stated) | i | i | i | i | i | i
CC#CCN1c2ccccc2[C@]23C[C@@H](C(=O)OC)N(S(=O)(=O)c4c(C)noc4C)C2=NC(C(=O)OC)=C(C(=O)OC)[C@H]13 | nt | i[13.1 µM] | nt | nt | nt | nt
COc1ccccc1Oc1c(NS(=O)(=O)c2ccc(C(C)(C)C)cc2)nc(-c2ncccn2)nc1OCCO | i | nt | nt | nt | ? | nt
COc1cccc(NS(=O)(=O)c2ccc3c(c2)CCN3C(C)=O)c1 | 16µM | nt | i | i | ? | i
O=C(CNCc1ccccn1)Nc1ccc([N+](=O)[O-])cc1C(=O)Nc1ccccc1F | i | nt | -89 | -93 | 20µM | ?
